# Shown are actives, neighbours in structure and some others; about 19% of the full set was active somewhere.
# VP16 counter – Gal4-VP16 reporter inhibition counter-screen; Drosophila S2 Gal4-VP16 UAS-luciferase, luminescence, 20 h; Potency, µM (series often up to 53.6 µM), hits mostly inhibitors; 310,000 compounds, 3.5% hits; AID 2546;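 note: Gal4-VP16 expression switched on by copper sulfate through the metallothionein promoter; nearly all actives have a fitted effect of over 50% in size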
# DT40 TDP1 no CPT – qHTS for Inhibitors of human tyrosyl-DNA phosphodiesterase 1 (TDP1): qHTS in cells in absence of CPT; Potency, µM (series often up to 46.2 µM), hits mostly inhibitors; AID 686978, 2013; DT40 Tdp1-/- hTDP1 cells, no CPT, ATP luminescence, 48 h; 420,000 compounds, 15% hits; note: nearly all actives have a fitted effect of over 55% in size
#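 A cellular qHTS used chicken DT40 cells lacking endogenous Tdp1 but carrying stably transfected human TDP1. Compounds were applied without camptothecin, and cell growth kinetics were judged by ATP-dependent luminescence after ≥48 hr.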
# TDP1 block – TDP1 (human) enzyme inhibition; Q9NUW8; recombinant TDP1, AlphaScreen DNA substrate cleavage; Potency, µM (doses to about 130 µM), hits mostly inhibitors; 350,000 compounds, 0.28% hits; AID 485290; note: nearly all actives have a fitted effect of over 40% in size
# Target sequence (Q9NUW8 whole entry, looked up): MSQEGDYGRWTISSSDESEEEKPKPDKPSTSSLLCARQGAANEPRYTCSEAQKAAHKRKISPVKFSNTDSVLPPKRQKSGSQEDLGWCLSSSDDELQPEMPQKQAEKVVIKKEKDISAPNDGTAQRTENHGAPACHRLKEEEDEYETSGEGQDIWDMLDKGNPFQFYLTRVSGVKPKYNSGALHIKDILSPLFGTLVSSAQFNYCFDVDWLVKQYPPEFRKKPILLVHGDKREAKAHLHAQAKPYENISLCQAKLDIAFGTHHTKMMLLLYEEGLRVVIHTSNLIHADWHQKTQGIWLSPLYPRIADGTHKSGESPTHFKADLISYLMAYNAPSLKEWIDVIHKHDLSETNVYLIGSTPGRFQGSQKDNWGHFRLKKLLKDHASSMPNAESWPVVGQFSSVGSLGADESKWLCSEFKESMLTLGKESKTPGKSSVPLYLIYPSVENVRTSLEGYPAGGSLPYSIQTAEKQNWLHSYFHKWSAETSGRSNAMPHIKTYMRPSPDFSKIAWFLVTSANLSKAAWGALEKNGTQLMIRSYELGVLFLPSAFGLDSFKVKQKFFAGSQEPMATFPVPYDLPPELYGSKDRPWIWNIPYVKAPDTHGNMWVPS
#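 Recombinant E. coli-expressed Tdp1 (1 nM) preincubated with compound 15 min at RT, then 5'-biotin/3'-phosphotyrosine-FITC DNA substrate (15 nM) added for 5 min. AlphaScreen beads (10 ug/ml) added, 10 min RT; tyrosine-FITC cleavage read as signal loss.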
# DT40 TDP1 CPT – DT40-hTDP1 cell growth loss with CPT; Potency, µM (titrated, usually from 46.2 µM), most hits filed as inhibitors; 420,000 compounds, 12% hits; chicken DT40 Tdp1-/-;hTDP1 cells + 20 nM CPT, ATP luminescence, 48 h; note: nearly all actives have a fitted effect of over 55% in size
#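 Chicken DT40 Tdp1-/- cells stably complemented with human TDP1 were seeded at 400 cells/well in medium containing 20 nM camptothecin, exposed to pin-transferred compounds, and grown at 37 °C for at least 48 hr. Viability was read as ATP luminescence.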
# RORg inh – blocks mouse ROR gamma transcriptional activity. AID 2551. Drosophila S2 Gal4-RORgamma UAS-luciferase reporter, 20 h. 310,000 compounds, 5.4% hits. Potency, µM (titrated, usually from 53.6 µM), most hits filed as inhibitors. P51450; note: nearly all actives have a fitted effect of over 60% in size
#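 Using a luciferase readout, inhibitors were identified by reduced reporter activity in Drosophila cells coexpressing a copper-inducible Gal4–ROR gamma fusion and UAS-driven Photinus luciferase, incubated 20 hr after 700 uM copper sulfate.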
# Numbers stand for hits; 0 = inactive; ? = inconclusive; - = no result given; [ ] = remark or other dose. Calls come from the whole dose curve; as a rule, active = well fitted curve in the direction sought with a large enough effect; inconclusive = small, poorly fitted or top-dose-only effect, or another doubt; inactive = no such curve, though single readings can be large; an effect the other way counts as inactive or inconclusive.
SMILES,VP16 counter,DT40 TDP1 no CPT,TDP1 block,DT40 TDP1 CPT,RORg inh
CC(=O)Nc1ccc(NC(=O)CCn2nnc3ccccc32)cc1,0,23µM,0,?,0
CC(C)(C)C(=O)NC(=S)N1CCOCC1,0,0,0,0,0
CCN(CC)S(=O)(=O)c1ccc(NN)nc1,18µM,?,0,21µM,4.5µM
FC(F)(F)c1cccc(-c2cc(C3CCNCC3)[nH]n2)c1,0,?,-,?,0
CCOC(=O)Cc1csc(NS(=O)(=O)c2ccc3ccccc3c2)n1,?,0,0,?,?
COc1ccc(C(=O)NCCS(=O)(=O)N(C)C2CCCCC2)cc1,-,0,0[0.505 µM],0,-
CCCNC(=O)C1(C)CCCN(C(=O)c2cc(C)nn2C(C)(C)C)C1 (stereo not given),-,?,-,12µM,-
COc1ccc(OC)c(CCNC(=O)c2cnn(-c3ccc(C)cc3C)c2C2CCN(C(=O)OC(C)(C)C)CC2)c1,-,15µM,0,4.6µM,-
c1ccc2c(c1)CC(N1CCCCC1)c1ccccc1N2 (stereo not given),0,0,0,0,0
Cc1nnn(C23CC4CC(CC(C(=O)NN)(C4)C2)C3)n1,0,0,0,0,0
COc1ccccc1CNC(=O)COC(=O)CNS(=O)(=O)c1ccc(C)cc1,0,0,0,0,0
Cc1ccc(C)c(N2CCN(C(=O)C3CCN(c4nnc(N5CCCC5=O)s4)CC3)CC2)c1,0,?,0,23.1µM,0
CCN1CCN(C(=O)CCc2nnc(CCCCc3ccccc3)o2)[C@@H](C)C1=O,0,0,0,0,0
Cc1nnc(SC(C)C(=O)NC2CCCc3ccccc32)n1-c1ccccc1 (stereo not given),0,0,0,0,0
Cc1cc(C)c(S(=O)(=O)NCCc2cc3ccc(C)c(C)c3[nH]c2=O)c(C)c1,0,18µM,0,?,0
CC1CCN(C(C(=O)NC2CCCCC2)c2cc3c(cc2[N+](=O)[O-])OCO3)CC1 (stereo not given),0,0,0,0,0
COc1ccc(C=NNC(=S)NN=Cc2ccc(OC)c(OC)c2)cc1OC,-,12µM,-,7.3µM,-
Clc1cccc(C2Nc3cccc4cccc(c34)N2)c1Cl,0,0,-,0,0
COc1ccccc1N1CCN(C(=O)/C=C/c2ccc3c(c2)OCO3)CC1,0,21µM,0,21µM,0
O=C(c1ccc2c(=O)n(C3CCCC3)c(=S)[nH]c2c1)N1CCN(C2CCCCC2)CC1,0,?,0,?,0
CCc1nc2c(OCCOc3ccc(F)cc3)cccn2c1N(C)C(=O)c1ccco1,-,16µM,-,21µM,-
CN(C)/N=C/c1c(O)ccc2ccccc12,0,0,0,0,0
CCCSc1nnc(NC(=O)Nc2ccc(C)cc2)s1,0,?,0,?,0
COc1ccc(Cn2ccc3nc(C)c(C(=O)NCc4ccc(F)cc4)cc3c2=O)cc1,-,?,0,0,-
OCC(CO)(CO)N=Cc1c(O)ccc2ccccc12,0,?,0,?,0
SMILES,VP16 counter,DT40 TDP1 no CPT,TDP1 block,DT40 TDP1 CPT,RORg inh
O=C(O)c1cccc(NC(=S)NC(=O)c2ccncc2)c1,0,0,?,?,0
CCC(CC)C(=O)Nc1c(C(=O)N2CCN(c3ccccc3)CC2)oc2ccccc12,0,8.2µM,0,21µM,0
CCN(CC)C(=O)[C@H]1C[C@H](CC(=O)NC/C=C(\C)CCC=C(C)C)C(=O)N2CCc3c([nH]c4cc(CCC(=O)N(C)C)ccc34)[C@]12C,-,15µM,0,16µM,-
Cc1ccc(S(=O)(=O)/N=C2\C=C(Nc3cccc(C(=O)O)c3)C(=O)c3ccccc32)cc1,?,?,0,?,16µM
O=C(N/N=C/c1ccco1)c1cccc([N+](=O)[O-])c1,0,0,0,0,?
Cc1sc2nc(CN(C(=O)NC3CCCCC3)C3CCCC3)[nH]c(=O)c2c1C,14µM,16µM,0,?,8.9µM
COc1cc(C)c(NC(=O)c2cc(C3CC3)nc3c2cnn3C(C)C)cc1OC,-,16µM,0,?,-
COc1oc(-c2ccccc2C)nc1C(F)(F)F,0,0,0,0,0
O=C(c1cc(Cl)ccc1[N+](=O)[O-])n1cnc2ccccc21,0,0,0,0,0
COc1ccc(OCc2nnnn2-c2ccccc2)cc1,0,0,0,0,0
CCNC(=S)N(CCc1ccccc1C)Cc1cc2cc(OC)c(OC)cc2[nH]c1=O,0,0,0,0,0
COc1ccc(NC(=O)N2c3ccccc3C(C)=CC2(C)C)cc1,0,0,0,0,0
CCc1nn2c(=O)cc(COC(=O)c3ccc(NC(=O)CCc4ccccc4)cc3)nc2s1,-,9.2µM,0,23.1µM,-
Cc1cccc(OCC(=O)Nc2c(C)ccc3nsnc23)c1C,-,?,0,15µM,-
CC1(C)CC(=O)c2sc(NC(=O)c3cccs3)nc2C1,5.6µM,?,0,?,5µM
COc1ccc(S(=O)(=O)N(C)Cc2nc(-c3cccc(C)c3)no2)cc1,-,?,0,?,-
Fc1ccc(-c2ccc(CNCc3ccccn3)o2)cc1,0,?,-,0,0[1.91 µM]
C[C@H]1Cc2c(COc3ccccc3)nc3c(c2CO1)CN(C(=O)Cc1cccs1)CC3,-,-,0[12.3 µM],-,-
O=c1c2ccccc2nc2c3ccccc3c(NCCO)nn12,0,?,0,13µM,0
Clc1ccc(-c2csc(=Nc3ccccc3)n2Cc2ccc3c(c2)OCO3)cc1,-,10.3µM,0,20.6µM,-
CCOc1ccc(NC(=O)Cn2nnc(-c3ccccc3NC(=O)c3cccs3)n2)cc1,0,?,0,?,0
Cc1ccc(CNS(=O)(=O)c2ccc(F)c(C(=O)Nc3ccc(C)c(F)c3)c2)cc1,-,0,0,0,-
CCOC(=O)c1ccc2c(c1)N(Cc1ccc(F)cc1Cl)C(=O)c1ccccc1S2(=O)=O,-,?,0,?,-
COc1ccc(NC(=O)c2cc(S(=O)(=O)NCC3COc4ccccc4O3)ccc2F)cc1 (stereo not given),0,?,0,?,0
Oc1ccc2ccccc2c1C=Nc1ccccc1Br,0,0,0,0,13µM
CN1C(=S)NC(C)(C)CC1(C)c1ccc(O)cc1O (stereo not given),0,0,0,0,0
Cc1cc(NS(=O)(=O)c2ccc(NC(=O)C(F)(F)F)cc2)nc(C)n1,0,0,-,0,0
CC(C)CCOc1ccc(C2N=C(N)Nc3nc4ccccc4n32)cc1 (stereo not given),-,?,0,?,-
CCN(CCCNC(=O)CCCOc1cc(=O)n(C)c2ccccc12)Cc1ccccc1,0[10 µM],?,0,0,?

# Screens as filed in PubChem BioAssay.
